Tcruzi prolif = T. cruzi intracellular proliferation inhibitors, primary screen, cell-based, beta-gal Tulahuen parasites, NIH3T3 host, luminescence; T. cruzi beta-gal in NIH3T3, GalScreen luminescence, 90 h; inhibition, % at 8.34 µM; hit rate 5.9% among 77,000;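 active = mean inhibition above about 93%, with at least 55% of replicates each passing it, limit read from the data, passing the limit was not always enough; inconclusive = only one of those two conditions holds; inactive = neither condition holds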
Pf Dd2 inh = P. falciparum Dd2 growth inhibitors, primary screen, SYBR Green fluorescence, single dose replicates; 72 h; hits give low values; activity change, % at 10 µM; hit rate 2.3% among 94,000; in the data active = activity change below about -80%; inconclusive = no clear call, values can overlap the other calls
C diff growth = C. difficile growth inhibitors, primary screen, HTS | growth activity, negative = inhibition, % at 16 µg/mL (by protocol) | hit rate 0.25% among 86,000 | Clostridium difficile clinical isolate growth, OD600, 24 h; hits give low values;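 active = mean growth activity at or below -80% and every replicate also at or below -80%; inconclusive = mean at or below -80% but some replicate above -80%; inactive = mean growth activity above -80%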;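 note: 0% = DMSO wells and -100% = levofloxacin 16 µg/mL wells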
* hit, by the source's call; ? = inconclusive; . = no result given; ! = not confirmed by another sample. Only some compounds are listed: those with a hit (about 6.8% of all), similar ones and a draw of the others.

SMILES	Tcruzi prolif	Pf Dd2 inh	C diff growth
C[C@@H](NC(=O)C[C@@H]1C=C[C@H](NC(=O)C2CCC2)[C@H](CO)O1)c1ccccc1	-61	-11	.
O=C(C[C@@H]1CC[C@H](NC(=O)Nc2ccccc2F)[C@@H](CO)O1)NCc1ccc(F)cc1	.	-49	-2
COc1cccc(C#Cc2ccc([C@H]3[C@@H](CO)N4C(=O)CN(C(=O)Cc5ccccc5)C[C@H]34)cc2)c1	.	-94*	2
C[C@H](CO)N1C[C@H](C)[C@H](CN(C)Cc2ccccc2)Oc2c(NC(=O)Nc3ccc(C(F)(F)F)cc3)cccc2C1=O	64	0	13
COc1ccc(S(=O)(=O)N(C)C[C@H]2OCCCC[C@H](C)Oc3ccc(NC(=O)Nc4ccc(F)cc4)cc3C(=O)N([C@H](C)CO)C[C@H]2C)cc1	44	-81*	0
COc1cccc(CN2CC3(CN(CC4CC4)C3)c3c([nH]c4cc(OC)ccc34)[C@H]2CO)c1	.	?	4
CC=Cc1ccc2n(c1=O)C[C@H]1[C@H](CO)[C@@H](C(=O)NCCc3ccncc3)N(CCC(F)(F)F)[C@@H]21 (mixture of isomers)	41	7	-1
COCC(=O)N1CCCCN2[C@H](C1)[C@H](c1ccc(-c3ccc(OC)cc3)cc1)[C@@H]2CO	79	12	0
CCCNC(=O)C[C@@H]1CC[C@@H]2[C@H](COc3ccc(NC(=O)C4CCCC4)cc3C(=O)N2C)O1	27	9	-4
CO[C@@H]1CN(C)C(=O)c2ccc(NC(=O)C3CCC3)cc2OC[C@@H](C)N(CC2CCCCC2)C[C@H]1C	.	-83*	-9
COc1ccc(C#Cc2cnc3c(c2)C(=O)N([C@@H](C)CO)C[C@H](C)[C@H](CN(C)C(C)=O)O3)cc1	88	-1	0
C[C@@H]1CN([C@H](C)CO)C(=O)c2c(c3ccccc3n2C)-c2ccccc2CO[C@@H]1CN(C)S(=O)(=O)c1ccc(C(F)(F)F)cc1	.	-86*	2
CCCN(C)C[C@H]1Oc2cc(C#CC3CCCC3)ccc2S(=O)(=O)N([C@H](C)CO)C[C@H]1C	75	-84*	6
CN(C)CCCNC(=O)C[C@@H]1CC[C@@H](NC(=O)c2ccccc2F)[C@@H](CO)O1	28	18	.
COc1ccccc1-c1ccc2c(c1)O[C@H](CN(C)C)[C@H](C)CN([C@@H](C)CO)S2(=O)=O	75	-2	-1
CCCNC(=O)N1[C@H](C#N)[C@H](c2ccc(-c3cccc(OC)c3)cc2)[C@H]1CO	77	-85*	12
OC[C@H]1[C@H](c2ccccc2)C2(CN(Cc3ccccc3F)C2)N1Cc1ccccc1F	.	-93*	22
C[C@H](CO)N1C[C@H](C)[C@H](CN(C)Cc2ccc(-c3ccccc3)cc2)Oc2ncc(C#CCN(C)C)cc2C1=O	84	.	16
C[C@@H]1CN([C@@H](C)CO)C(=O)c2c(c3ccccc3n2C)-c2ccccc2CO[C@@H]1CN(C)C(=O)c1cc(Cl)cc(Cl)c1	.	-87*	-4
Cc1noc(C)c1NC(=O)N(C)C[C@@H]1Oc2c(NS(=O)(=O)c3c(C)noc3C)cccc2C(=O)N([C@@H](C)CO)C[C@@H]1C	16	28	0
C[C@@H]1CN([C@@H](C)CO)C(=O)c2cccc(NC(=O)Nc3ccc(C(F)(F)F)cc3)c2O[C@@H]1CN(C)S(=O)(=O)c1ccc(Cl)cc1	107*	-67	.
O=C(C[C@H]1CC[C@@H]2[C@H](COC[C@H](O)CN2C(=O)Nc2cc(Cl)cc(Cl)c2)O1)N1CCOCC1	10	.	-92*!
Cc1ccccc1S(=O)(=O)N1[C@@H](C#N)[C@H](c2ccc(C#CC3CCCC3)cc2)[C@@H]1CO	.	-55	-4
O=C(C[C@H]1CC[C@H]2[C@@H](COC[C@H](O)CN2Cc2ccc(Oc3ccccc3)cc2)O1)N1CCOCC1	3	-25	.
O=C(C[C@H]1C=C[C@@H](NC(=O)CCN2CCCCC2)[C@@H](CO)O1)Nc1ccc(-c2ccccc2)cc1	-104	-46	.
O=C(C[C@@H]1C[C@@H]2c3cc(NC(=O)Nc4ccccc4)ccc3O[C@@H]2[C@@H](CO)O1)NCc1cccnc1	19	-11	0
Cc1ccc(S(=O)(=O)N(C)C[C@H]2OCCCC[C@@H](C)Oc3ccc(NC(=O)NC(C)C)cc3C(=O)N([C@@H](C)CO)C[C@H]2C)cc1	12	-56	-12

Compound activity as filed in PubChem.
